The supplement of paper PMC10849652
Of roughly 7,900 targets only a part is listed; those with a hit were picked by preference. About 0.6% of all pairs of compound and target were hits. Values without a mark were called inactive.

Key:
Experiment in all cases: log2 fold change, soluble protein after heating vs DMSO (PISA); higher = thermal stabilisation; K562 cells, 10 uM, 30 min; active = over 0.2 and 3.5 SD of the protein, either way, in both replicates (recomputed)
saracatinib = compound: CN1CCN(CCOc2cc(OC3CCOCC3)c3c(Nc4c(Cl)ccc5c4OCO5)ncnc3c2)CC1 [saracatinib]
Method in brief: (§1)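 K562 cells at 2×10^6 cells/mL were treated with 10 μM compound for 30 min. Aliquots were heated for 3 min across 48°C-58°C, pooled, and extracted in PBS with 0.5% NP-40 at 4°C; soluble protein was the supernatant after 21,000xg for 90 min. Soluble protein was quantified by TMTpro 16plex LC-MS/MS with channel sums equalised, and reported as log2 fold change in thermal stability against DMSO controls, with values from duplicates.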

sotrastaurin = compound: CN1CCN(c2nc(C3=C(c4c[nH]c5ccccc45)C(=O)NC3=O)c3ccccc3n2)CC1 [sotrastaurin]
Method in brief: as §1

alvocidib = compound: CN1CC[C@H](c2c(O)cc(O)c3c(=O)cc(-c4ccccc4Cl)oc23)[C@H](O)C1 [alvocidib]
Method in brief: as §1

Tubastatin A = compound: CN1CCc2c(c3ccccc3n2Cc2ccc(C(=O)NO)cc2)C1 [Tubastatin A]
Method in brief: as §1

[1] = compound: CNc1nc(-c2ccc3c(N)n[nH]c3c2)cc(N2C[C@@H](C(=O)NC3CCCCC3)CC[C@H]2C)n1
Method in brief: as §1

[2] = compound: COC1=CC=C(C=C1)CN2C=CC3=C2C=C(C=C3)C(=O)NO
Method in brief: as §1

filanesib = compound: CON(C)C(=O)N1N=C(c2cc(F)ccc2F)S[C@@]1(CCCN)c1ccccc1 [filanesib]
Method in brief: as §1

zotarolimus = compound: CO[C@H]1C[C@@H]2CC[C@@H](C)[C@@](O)(O2)C(=O)C(=O)N2CCCC[C@H]2C(=O)O[C@H]([C@H](C)C[C@@H]2CC[C@H](n3cnnn3)[C@H](OC)C2)CC(=O)[C@H](C)/C=C(\C)[C@@H](O)[C@@H](OC)C(=O)[C@H](C)C[C@H](C)/C=C/C=C/C=C/1C [zotarolimus]
Method in brief: as §1

alisertib = compound: COc1cc(Nc2ncc3c(n2)-c2ccc(Cl)cc2C(c2c(F)cccc2OC)=NC3)ccc1C(=O)O [alisertib]
Method in brief: as §1

[3] = compound: COc1cccc2cc(-c3nc([C@H]4CC[C@H](C(=O)O)CC4)n4ncnc(N)c34)[nH]c12
Method in brief: as §1

defactinib = compound: CNC(=O)c1ccc(Nc2ncc(C(F)(F)F)c(NCc3nccnc3N(C)S(C)(=O)=O)n2)cc1 [defactinib]
Method in brief: as §1

[4] = compound: COC(=O)[C@H](CCSC)NC(=O)C1=C(C=C(C=C1)NC[C@H](CS)N)C2=CC=CC=C2
Method in brief: as §1

idasanutlin = compound: COc1cc(C(=O)O)ccc1NC(=O)[C@@H]1N[C@@H](CC(C)(C)C)[C@](C#N)(c2ccc(Cl)cc2F)[C@H]1c1cccc(Cl)c1F [idasanutlin]
Method in brief: as §1

[5] = compound: COc1cc2nc(-c3cc(F)ccc3O)nc(N[C@@H]3CNC[C@H]3C(C)(C)O)c2cc1OC
Method in brief: as §1

gefitinib = compound: COc1cc2ncnc(Nc3ccc(F)c(Cl)c3)c2cc1OCCCN1CCOCC1 [gefitinib]
Method in brief: as §1

lapatinib = compound: CS(=O)(=O)CCNCc1ccc(-c2ccc3ncnc(Nc4ccc(OCc5cccc(F)c5)c(Cl)c4)c3c2)o1 [lapatinib]
Method in brief: as §1

[6] = compound: CNC(=O)C1=CC=CC=C1NC2=NC(=NC=C2Cl)NC3=C(C=C(C=C3)N4CCOCC4)OC
Method in brief: as §1

rucaparib = compound: CNCc1ccc(-c2[nH]c3cc(F)cc4c3c2CCNC4=O)cc1 [rucaparib]
Method in brief: as §1

encorafenib = compound: COC(=O)N[C@@H](C)CNc1nccc(-c2cn(C(C)C)nc2-c2cc(Cl)cc(NS(C)(=O)=O)c2F)n1 [encorafenib]
Method in brief: as §1

pictilisib = compound: CS(=O)(=O)N1CCN(Cc2cc3nc(-c4cccc5[nH]ncc45)nc(N4CCOCC4)c3s2)CC1 [pictilisib]
Method in brief: as §1

Sequence of UniProt Q86TN4 (Q86TN4 whole entry, looked up): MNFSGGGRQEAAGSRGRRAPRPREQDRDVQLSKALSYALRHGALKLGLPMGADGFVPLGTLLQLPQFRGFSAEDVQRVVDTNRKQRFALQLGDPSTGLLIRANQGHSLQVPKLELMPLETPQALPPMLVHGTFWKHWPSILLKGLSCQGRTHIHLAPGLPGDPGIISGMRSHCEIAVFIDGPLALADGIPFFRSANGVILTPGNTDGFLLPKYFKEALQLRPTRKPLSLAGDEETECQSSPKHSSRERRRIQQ
Sequence of UniProt Q9HCS7 (Q9HCS7 whole entry, looked up): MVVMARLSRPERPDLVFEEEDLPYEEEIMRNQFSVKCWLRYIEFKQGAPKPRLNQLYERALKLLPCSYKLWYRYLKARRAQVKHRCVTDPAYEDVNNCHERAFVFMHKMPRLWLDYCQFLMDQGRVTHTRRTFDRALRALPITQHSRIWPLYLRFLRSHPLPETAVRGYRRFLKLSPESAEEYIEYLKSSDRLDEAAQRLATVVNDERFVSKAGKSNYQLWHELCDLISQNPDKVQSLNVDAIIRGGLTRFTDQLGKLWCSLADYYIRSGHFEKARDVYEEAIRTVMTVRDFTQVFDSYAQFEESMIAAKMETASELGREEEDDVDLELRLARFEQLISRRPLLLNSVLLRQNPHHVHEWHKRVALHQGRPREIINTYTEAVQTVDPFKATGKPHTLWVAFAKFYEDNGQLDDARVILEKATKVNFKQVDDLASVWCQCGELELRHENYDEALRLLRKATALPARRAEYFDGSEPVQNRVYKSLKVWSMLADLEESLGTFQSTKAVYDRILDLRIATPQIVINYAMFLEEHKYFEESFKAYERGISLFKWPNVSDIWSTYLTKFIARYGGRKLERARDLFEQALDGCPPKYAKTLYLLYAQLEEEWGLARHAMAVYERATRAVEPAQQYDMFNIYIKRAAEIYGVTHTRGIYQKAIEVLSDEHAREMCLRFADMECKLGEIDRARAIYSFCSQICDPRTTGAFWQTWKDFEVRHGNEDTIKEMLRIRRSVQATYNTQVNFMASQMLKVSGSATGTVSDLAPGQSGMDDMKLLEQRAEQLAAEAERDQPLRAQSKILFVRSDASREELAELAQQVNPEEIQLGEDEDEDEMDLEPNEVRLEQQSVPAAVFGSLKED
Sequence of UniProt P49815 (P49815 whole entry, looked up): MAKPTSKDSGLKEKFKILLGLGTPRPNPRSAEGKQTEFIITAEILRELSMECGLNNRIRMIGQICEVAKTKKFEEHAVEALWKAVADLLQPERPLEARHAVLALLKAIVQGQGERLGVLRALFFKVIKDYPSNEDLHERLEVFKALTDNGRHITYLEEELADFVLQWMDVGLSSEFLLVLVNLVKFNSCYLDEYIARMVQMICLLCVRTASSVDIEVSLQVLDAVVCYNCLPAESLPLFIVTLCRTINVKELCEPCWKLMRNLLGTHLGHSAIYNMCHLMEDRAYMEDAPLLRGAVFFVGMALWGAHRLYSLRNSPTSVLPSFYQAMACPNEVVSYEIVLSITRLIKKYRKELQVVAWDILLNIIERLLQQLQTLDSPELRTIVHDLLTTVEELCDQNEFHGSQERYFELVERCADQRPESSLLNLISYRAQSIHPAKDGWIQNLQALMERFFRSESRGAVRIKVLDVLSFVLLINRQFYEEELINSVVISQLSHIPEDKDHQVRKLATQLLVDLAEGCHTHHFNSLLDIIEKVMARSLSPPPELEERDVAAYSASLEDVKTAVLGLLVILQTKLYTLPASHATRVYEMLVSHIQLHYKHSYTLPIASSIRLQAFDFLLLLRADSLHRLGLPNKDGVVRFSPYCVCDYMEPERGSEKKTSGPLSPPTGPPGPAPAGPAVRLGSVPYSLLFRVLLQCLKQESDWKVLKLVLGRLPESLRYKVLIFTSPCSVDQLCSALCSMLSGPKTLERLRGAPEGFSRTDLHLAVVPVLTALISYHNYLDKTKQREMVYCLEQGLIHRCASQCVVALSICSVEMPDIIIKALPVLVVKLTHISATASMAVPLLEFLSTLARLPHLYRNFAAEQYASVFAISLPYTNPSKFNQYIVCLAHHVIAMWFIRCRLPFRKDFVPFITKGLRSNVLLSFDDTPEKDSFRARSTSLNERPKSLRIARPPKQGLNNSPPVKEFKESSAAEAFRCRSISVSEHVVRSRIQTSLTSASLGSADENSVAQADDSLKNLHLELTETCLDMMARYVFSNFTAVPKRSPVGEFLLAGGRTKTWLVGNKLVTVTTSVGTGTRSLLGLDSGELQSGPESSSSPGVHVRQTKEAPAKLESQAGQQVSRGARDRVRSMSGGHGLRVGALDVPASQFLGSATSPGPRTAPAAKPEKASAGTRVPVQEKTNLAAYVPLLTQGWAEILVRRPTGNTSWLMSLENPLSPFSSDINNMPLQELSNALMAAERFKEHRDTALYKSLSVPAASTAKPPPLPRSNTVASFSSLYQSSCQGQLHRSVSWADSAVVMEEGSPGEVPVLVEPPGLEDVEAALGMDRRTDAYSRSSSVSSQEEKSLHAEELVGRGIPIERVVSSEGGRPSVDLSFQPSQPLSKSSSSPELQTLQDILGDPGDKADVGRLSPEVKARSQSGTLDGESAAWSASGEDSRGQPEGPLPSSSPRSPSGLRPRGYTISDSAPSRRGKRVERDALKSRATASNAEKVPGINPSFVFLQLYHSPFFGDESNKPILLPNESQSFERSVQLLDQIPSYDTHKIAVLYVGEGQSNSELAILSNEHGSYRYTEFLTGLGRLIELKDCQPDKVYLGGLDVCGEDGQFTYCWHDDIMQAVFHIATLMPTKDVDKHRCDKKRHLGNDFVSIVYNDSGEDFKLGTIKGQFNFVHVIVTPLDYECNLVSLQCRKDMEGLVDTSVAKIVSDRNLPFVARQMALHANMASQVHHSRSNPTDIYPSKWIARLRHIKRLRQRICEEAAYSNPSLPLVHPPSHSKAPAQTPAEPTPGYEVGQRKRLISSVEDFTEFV
Sequence of UniProt Q8IWA0 (Q8IWA0 whole entry, looked up): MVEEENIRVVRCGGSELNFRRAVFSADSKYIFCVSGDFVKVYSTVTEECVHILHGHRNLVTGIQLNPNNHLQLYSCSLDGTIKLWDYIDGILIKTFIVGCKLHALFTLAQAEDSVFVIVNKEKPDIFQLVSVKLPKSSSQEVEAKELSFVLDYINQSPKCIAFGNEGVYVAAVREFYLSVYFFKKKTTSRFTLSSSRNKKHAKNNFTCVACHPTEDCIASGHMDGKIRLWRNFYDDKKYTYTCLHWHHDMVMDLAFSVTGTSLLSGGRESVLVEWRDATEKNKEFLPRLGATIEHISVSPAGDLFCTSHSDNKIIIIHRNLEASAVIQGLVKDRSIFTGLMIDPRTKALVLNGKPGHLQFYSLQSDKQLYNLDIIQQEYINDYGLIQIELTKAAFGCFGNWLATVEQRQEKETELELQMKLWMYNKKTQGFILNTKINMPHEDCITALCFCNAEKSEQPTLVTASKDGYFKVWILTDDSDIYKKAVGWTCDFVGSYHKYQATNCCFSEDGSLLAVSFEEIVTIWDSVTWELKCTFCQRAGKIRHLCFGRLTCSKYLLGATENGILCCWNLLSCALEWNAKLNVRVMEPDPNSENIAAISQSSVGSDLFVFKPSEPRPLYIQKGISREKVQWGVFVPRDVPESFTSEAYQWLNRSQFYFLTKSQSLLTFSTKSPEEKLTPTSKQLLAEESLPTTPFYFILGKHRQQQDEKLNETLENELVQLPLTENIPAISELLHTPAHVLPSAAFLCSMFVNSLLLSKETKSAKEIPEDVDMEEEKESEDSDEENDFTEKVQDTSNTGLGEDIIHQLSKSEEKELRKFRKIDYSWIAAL
Sequence of UniProt Q6PID6 (Q6PID6 whole entry, looked up): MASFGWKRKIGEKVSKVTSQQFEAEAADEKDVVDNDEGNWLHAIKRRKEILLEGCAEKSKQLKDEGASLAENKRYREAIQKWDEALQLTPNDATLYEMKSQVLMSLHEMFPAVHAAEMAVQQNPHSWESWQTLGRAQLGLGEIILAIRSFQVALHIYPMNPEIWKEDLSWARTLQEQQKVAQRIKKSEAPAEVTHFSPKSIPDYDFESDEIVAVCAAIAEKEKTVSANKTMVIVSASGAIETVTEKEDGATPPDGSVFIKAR
Sequence of UniProt Q16881 (Q16881 whole entry, looked up): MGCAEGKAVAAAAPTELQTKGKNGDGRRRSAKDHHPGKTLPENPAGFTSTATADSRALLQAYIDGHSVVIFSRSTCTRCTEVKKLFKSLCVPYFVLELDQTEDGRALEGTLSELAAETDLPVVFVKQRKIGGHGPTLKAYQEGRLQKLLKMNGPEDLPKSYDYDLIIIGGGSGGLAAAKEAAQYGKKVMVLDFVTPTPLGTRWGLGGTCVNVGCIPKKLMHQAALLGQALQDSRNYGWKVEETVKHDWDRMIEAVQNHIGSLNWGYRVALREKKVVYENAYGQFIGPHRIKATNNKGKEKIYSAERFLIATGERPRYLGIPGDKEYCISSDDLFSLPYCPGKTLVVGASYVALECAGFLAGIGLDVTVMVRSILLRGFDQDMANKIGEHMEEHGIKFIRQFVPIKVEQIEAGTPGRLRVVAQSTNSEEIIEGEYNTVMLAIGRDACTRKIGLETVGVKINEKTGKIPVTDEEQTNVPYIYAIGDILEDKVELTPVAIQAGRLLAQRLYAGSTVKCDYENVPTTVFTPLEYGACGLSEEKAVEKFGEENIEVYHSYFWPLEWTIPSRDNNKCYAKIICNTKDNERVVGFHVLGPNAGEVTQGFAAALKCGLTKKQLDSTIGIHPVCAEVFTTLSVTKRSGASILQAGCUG
Sequence of UniProt Q629K1 (Q629K1 whole entry, looked up): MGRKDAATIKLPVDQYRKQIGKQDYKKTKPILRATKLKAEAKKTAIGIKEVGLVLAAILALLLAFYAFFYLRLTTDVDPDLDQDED

| Target | log2 fold change (saracatinib) | log2 fold change (sotrastaurin) | log2 fold change (alvocidib) | log2 fold change (Tubastatin A) | log2 fold change [1] | log2 fold change [2] | log2 fold change (filanesib) | log2 fold change (zotarolimus) | log2 fold change (alisertib) | log2 fold change [3] | log2 fold change (defactinib) | log2 fold change [4] | log2 fold change (idasanutlin) | log2 fold change [5] | log2 fold change (gefitinib) | log2 fold change (lapatinib) | log2 fold change [6] | log2 fold change (rucaparib) | log2 fold change (encorafenib) | log2 fold change (pictilisib) |
| --- | --- | --- | --- | --- | --- | --- | --- | --- | --- | --- | --- | --- | --- | --- | --- | --- | --- | --- | --- | --- |
| TRIQK (UniProt Q629K1) | -0.014 | -0.112 | 0.011 | -0.094 | -0.045 | -0.002 | 0.1 | -0.08 | -0.142 | 0.106 |  |  |  |  |  |  |  |  |  |  |
| WDR75 (UniProt Q8IWA0) | -0.109 |  | 0.147 | 0.173 | 0.162 | -0.071 |  | -0.078 | -0.054 | -0.078 | 0.144 | -0.197 | 0.177 | -0.04 | 0.198 | -0.011 |  |  |  |  |
| TTC26 |  |  |  | -0.033 |  |  |  |  |  |  | 0.265 | 0.144 |  |  |  |  |  |  |  |  |
| UCHL5 isoform 3 (UniProt Q9Y5K5) |  | -0.292 | -0.156 | -0.035 |  | 0.229 | -0.13 | 0.227 | 0.072 | 0.16 | 0.03 | -0.254 | 0.057 | 0.036 | -0.04 | -0.07 | 0.136 | -0.08 | 0.241 |  |
| TTC33 (UniProt Q6PID6) | -0.103 | 0.009 | 0.041 |  | -0.152 | 0.094 | 0.031 | -0.113 | 0.071 | 0.086 | 0.013 | 0.054 | -0.039 | 0.082 |  | -0.15 | 0.012 | -0.008 | -0.014 | -0.093 |
| VDAC1 (UniProt C9JI87) | -0.027 | 0.034 | 0.201 |  | -0.189 |  | 0.001 | -0.217 | -0.119 | -0.014 |  |  | -0.018 | 0.161 | -0.014 | -0.182 | -0.135 | -0.247 | -0.087 |  |
| TSC2 (UniProt P49815) |  | -0.085 | -0.134 | 0.437 |  | 0.361 | 0.198 | -0.181 | 0.195 | 0.139 |  |  | 0.017 | -0.039 |  | 0.135 | -0.603 | -0.097 | 0.042 | 0.076 |
| TOM1L2 (UniProt Q6ZVM7) | -0.02 | -0.091 | -0.357 (active) |  | -0.05 | -0.04 | 0.029 | -0.036 |  |  | -0.072 | 0.058 | -0.002 |  | 0.028 |  | -0.102 |  |  |  |
| WARS1 (UniProt G3V5U1) |  | 0.315 |  |  |  | -0.557 | 0.025 |  | 0.391 | -0.105 |  |  |  |  |  |  |  | 0.228 | -0.451 |  |
| WARS1 (UniProt G3V277) |  | 0.021 |  | 0.005 |  | -0.163 | 0.066 |  | 0.04 | 0.145 | 0 | 0.14 | 0.127 |  | 0.021 |  | -0.052 |  |  | 0.095 |
| USP48 (UniProt Q86UV5) |  | -0.123 |  |  |  |  | -0.016 |  | 0.19 | -0.031 |  |  |  |  | 0.053 |  | -0.045 | -0.102 | 0.318 |  |
| TXNRD1 isoform 7 (UniProt Q16881) | -0.202 | 0.019 |  |  | 0.065 |  | -0.034 |  |  |  | -0.194 | 0.062 |  | 0.242 |  | -0.07 | -0.364 | 0.263 | -0.085 | 0.037 |
| WDR4 isoform 3 (UniProt P57081) |  | 0.098 |  |  |  |  | -0.007 |  |  |  |  |  |  |  |  |  |  |  |  | 0.359 |
| XAB2 (UniProt Q9HCS7) | 0.052 |  |  |  | 0.073 | -0.174 |  |  | -0.12 | 0.105 |  |  |  |  |  |  |  |  |  |  |
| TRPT1 isoform 4 (UniProt Q86TN4) |  | -0.208 |  |  |  | -0.088 | -0.053 |  | -0.055 | -0.061 |  |  | -0.194 |  |  |  | -0.069 | 0.101 | 0.036 |  |
| TRIM4 (UniProt Q9C037) |  | 0.024 | -0.029 | 0.097 |  | -0.066 | 0.003 | 0.056 | -0.088 | -0.137 | -0.029 | -0.108 | -0.208 | 0.129 | -0.155 | -0.011 | 0.439 (active) | 0.031 | 0.04 | 0.202 |
